Assay results from PubChem BioAssay.
Entries with a potency or affinity are not part of this list. Activity calls are given as the source filed them. The limit is not given here; nearly all actives have IC50 up to about 0.91 µM.

target: Calcium-dependent protein kinase 4 (Plasmodium falciparum (isolate 3D7)) (UniProt Q8IBS5); experiment: PfCDPK4 kinase inhibitors, biochemical, TCAMS library (AID 1159588); settings: recombinant PfCDPK4, Kinase-Glo ATP depletion luminescence
Sequence (Q8IBS5 whole entry, looked up): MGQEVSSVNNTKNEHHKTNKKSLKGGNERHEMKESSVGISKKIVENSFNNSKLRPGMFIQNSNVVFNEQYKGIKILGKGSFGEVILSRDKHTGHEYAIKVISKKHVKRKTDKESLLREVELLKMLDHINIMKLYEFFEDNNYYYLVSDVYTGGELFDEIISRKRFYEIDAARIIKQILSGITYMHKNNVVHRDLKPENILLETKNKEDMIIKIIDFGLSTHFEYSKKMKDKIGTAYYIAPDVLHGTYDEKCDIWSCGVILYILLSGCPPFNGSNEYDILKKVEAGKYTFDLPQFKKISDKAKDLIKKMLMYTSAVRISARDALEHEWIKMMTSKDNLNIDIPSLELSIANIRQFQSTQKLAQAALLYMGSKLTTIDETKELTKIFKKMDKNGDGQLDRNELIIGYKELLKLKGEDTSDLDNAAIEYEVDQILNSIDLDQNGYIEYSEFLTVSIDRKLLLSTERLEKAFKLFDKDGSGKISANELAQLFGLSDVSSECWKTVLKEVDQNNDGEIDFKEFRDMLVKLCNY

outcome, inactive:
N#Cc1ccc(N2CCN(Cc3ccc(-c4cccc(-c5nc6ccccc6[nH]5)c4)cc3)CC2)nc1
COc1ccc(CNCc2ccc(-c3cccc(-c4nc5ccc(F)cc5[nH]4)c3)cc2)cc1
FC(F)(F)c1ccc2nc(-c3ccc(-c4ccc(CNCCN5CCNCC5)cc4)cc3)[nH]c2c1
Nc1ncc(-c2ccc3[nH]ccc3c2)c2ccc(-c3ccncc3)cc12
Cc1cc(N)c2cc(NC(=O)c3cc4ccccc4s3)ccc2n1
O=C(N[C@@H](Cc1ccccc1)C(=O)O)c1cc(-c2ccc(F)cc2)no1 (tested in a mixture with another compound)
CCCCC(CC)CN1C(=O)C(c2ccccc2)(c2ccccc2)N=C1N (stereo not given)
O=C(Nc1ccccc1)N(Cc1cccc(-c2ccc(CNCCc3ccccc3)cc2)c1)C1CCN(Cc2ccccc2)CC1
CCNc1cc(C(=O)N[C@@H](Cc2ccccc2)[C@H](O)CNC(C)(C)CCCC(C)C)cc(N2CCCCS2(=O)=O)c1
COc1cc(C)nc2ccc(NC(=O)Nc3ccc4nc(C)cc(OC)c4c3)cc12
COc1ccc(CNC(=O)C2Cc3ccccc3CN2Cc2ccc3ccccc3c2)cc1 (stereo not given)
O=C(/C=C/c1ccc2ccccc2c1)NCCCCCN1CCC(c2c[nH]c3ccccc23)CC1
O=C(N[C@@H](Cc1ccccc1)C(=O)NC1CCCc2ccccc21)c1ccc(O)c(-c2ccc(Cl)c(Cl)c2)c1 (stereo not given in full)
COc1cc(Nc2nc(N)n(C(=O)c3ccc4c(c3)OCO4)n2)cc(OC)c1OC
CC(C)CCNc1nc(NCCc2ccccc2)c2cc(O)ccc2n1
COc1cccc(CCc2nc3c(N4CCC(Cc5ccccc5)CC4)cccc3n2CC2CNCCO2)c1 (stereo not given)
O=C(OCC1CCN(Cc2ccccc2)C1)c1ccc(Cl)cc1 (stereo not given)
Oc1ccc(CCNc2nc(NCCCOc3cc(CN4CCCCC4)ccc3F)nc(N3CCNCC3)n2)cc1
Cc1noc(C)c1-c1cccc(CNCc2cccc(-c3cccc(-c4nc5ccc(C(F)(F)F)cc5[nH]4)c3)c2)c1
CC1CCCN1Cc1cccc(-c2ccc(C(=O)NCCOc3ccccc3)s2)c1 (stereo not given)
COc1cc(C(=O)NCCCN2CCN(c3cccc(Cl)c3)CC2)ccc1-c1cc2cc(Cl)c(Cl)cc2[nH]1
CCn1c(SCC(=O)Nc2cc(C(F)(F)F)ccc2Cl)nc2ccccc2c1=O
COc1ccc2nccc([C@@H](O)CN3CCC(NC(=O)Cc4cccc5c(Br)cccc45)CC3)c2c1
CC(CN(C)C)C(=O)Nc1cccc(-c2cccc(-c3nc4ccccc4[nH]3)c2)c1 (stereo not given)
Fc1cccc(COc2ccc(Nc3ncnc4sc(C#C[C@H]5CC[C@H](CNCC(F)(F)F)N5)cc34)cc2Cl)c1
COc1cccc2c(NN=Cc3cccc(F)c3)ccnc12
CN1CCN(Cc2cc(NC(=O)c3ccc(-c4ccc(Cl)cc4Cl)cc3)ccc2-c2ccccc2)CC1
CCCCCCN(CCCCCC)CC(O)c1cc(-c2ccc(Cl)cc2)nc2c(C)cc(C)cc12 (stereo not given)
Cc1cc(N)c2cc(NC(=O)c3cc(C(F)(F)F)cc(C(F)(F)F)c3)ccc2n1
O=C(Nc1ccc(Cl)cc1)c1ccc(S(=O)(=O)NCC2CCN(CC3CCCCC3)CC2)cc1
COc1cccc(NC(=O)CSc2nc(-c3ccccc3Cl)ns2)c1
CC(C)c1ccc(S(=O)(=O)Nc2cccc(CCN3CCC(N4CCCCC4)CC3)c2)cc1
Cn1cnc2c(SCc3ccccc3OCc3ccccc3)ncnc21
O=C(Nc1ccc(N2CCNCC2)nc1)c1oc(-c2ccccc2)nc1C(F)(F)F
CC(=O)Nc1nc(C(=O)Nc2ccc(-c3cccc(-c4nc5ccccc5[nH]4)c3)cc2)cs1
Cc1ccc(S(=O)(=O)NC2CCN(CCNC(=O)Nc3cc(C)nc4ccccc34)C2)cc1 (stereo not given)
O=C(Nc1ccc(-c2csc(-c3nc4ccccc4[nH]3)c2)cc1)Nc1ccsc1
O=C(NC1CCCCCC1)C1CCCN(C(=O)c2ccc(O)c(-c3ccc(Cl)c(Cl)c3)c2)C1 (stereo not given)
CCCNC(=O)CN1CN(c2ccccc2)C2(CCN(C(=O)c3ccc(C(C)(C)C)cc3)CC2)C1=O
N#Cc1ccc2[nH]cc(CN3CCC4(CC3)CN(CCNCc3ccccc3)C(=O)O4)c2c1
